# Reference: ChEMBL document CHEMBL5598561, “ASAP - In vitro binding kinetics” (2024)
# Biological target: Nonstructural protein 3 (Zika virus) (UniProt A0A024AXB9)
# Details: PRVABC59, Concentration 10.0 uM
# Chain of Nonstructural protein 3 (Zika virus) (A0A024AXB9 as listed by the source): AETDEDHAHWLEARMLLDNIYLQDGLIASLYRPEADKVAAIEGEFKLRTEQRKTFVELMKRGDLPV
compound,measurement,setting,value
Cc1ccc(C(C)C)c(C(=O)Nc2ccc3c(c2)CNC3)c1,pKD,"Immobilization level 10000.0 pg/mm2, Rmax 25.0 pg/mm2, ka 195679.525 M-1s-1, kd 7.321 1/s",4.43
same,pKD,"Immobilization level 12000.0 pg/mm2, Rmax 28.0 pg/mm2, ka 382623.73 M-1s-1, kd 5.226 1/s",4.87
same,pKD,"Immobilization level 13000.0 pg/mm2, Rmax 25.0 pg/mm2, ka 300897.372 M-1s-1",4.69
Cn1nc(C(=O)Nc2ccc3c(c2)CNC3)c2cc(Br)ccc21,pKD,"Immobilization level 3900.0 pg/mm2, Rmax 7.0 pg/mm2, ka 186374.339 M-1s-1, kd 1.611 1/s",5.06
same,pKD,"Immobilization level 4900.0 pg/mm2, Rmax 17.0 pg/mm2, ka 132352.529 M-1s-1, kd 1.379 1/s",4.98
same,pKD,"Immobilization level 5500.0 pg/mm2, Rmax 22.0 pg/mm2, ka 128273.344 M-1s-1, kd 1.393 1/s",4.96
CC(C)c1cc(Br)cc(C(=O)Nc2ccc3c(c2)CNC3)c1,pKD,"Immobilization level 10000.0 pg/mm2, Rmax 17.0 pg/mm2, ka 881880.966 M-1s-1, kd 1.212 1/s",5.86
same,pKD,"Immobilization level 12000.0 pg/mm2, Rmax 74.0 pg/mm2, ka 247931.968 M-1s-1, kd 0.872 1/s",5.45
same,pKD,"Immobilization level 13000.0 pg/mm2, Rmax 30.0 pg/mm2, ka 643252.953 M-1s-1, kd 1.046 1/s",5.79
NS(=O)(=O)c1cc(Cl)cc(C(=O)Nc2ccc3c(c2)CNC3)c1,pKD,"Immobilization level 10000.0 pg/mm2, Rmax 26.0 pg/mm2, ka 224016.174 M-1s-1, kd 2.677 1/s",4.92
same,pKD,"Immobilization level 12000.0 pg/mm2, Rmax 52.0 pg/mm2, ka 213819.19 M-1s-1, kd 1.773 1/s",5.08
same,pKD,"Immobilization level 13000.0 pg/mm2, Rmax 31.0 pg/mm2, ka 267165.084 M-1s-1, kd 2.041 1/s",5.12
Cc1ccc(C(=O)Nc2ccc3c(c2)CNC3)c2[nH]ncc12,pKD,"Immobilization level 10000.0 pg/mm2, Rmax 28.0 pg/mm2, ka 287009.784 M-1s-1, kd 5.44 1/s",4.72
same,pKD,"Immobilization level 12000.0 pg/mm2, Rmax 65.0 pg/mm2, ka 163548.417 M-1s-1, kd 3.844 1/s",4.63
same,pKD,"Immobilization level 13000.0 pg/mm2, Rmax 48.0 pg/mm2, ka 218448.051 M-1s-1, kd 4.78 1/s",4.66
O=C(Nc1ccc2c(c1)CNC2)c1cc(Cl)cc2ccncc12,pKD,"Immobilization level 10000.0 pg/mm2, Rmax 18.0 pg/mm2, ka 555072.266 M-1s-1, kd 0.336 1/s",6.22
same,pKD,"Immobilization level 12000.0 pg/mm2, Rmax 46.0 pg/mm2, ka 241038.936 M-1s-1, kd 0.226 1/s",6.03
same,pKD,"Immobilization level 13000.0 pg/mm2, Rmax 30.0 pg/mm2, ka 431290.6 M-1s-1, kd 0.289 1/s",6.17
O=C(Nc1ccc2c(c1)CNC2)c1cc(Cl)ccc1SC1CCCC1,pKD,"Immobilization level 10000.0 pg/mm2, Rmax 23.0 pg/mm2, ka 575465.756 M-1s-1, kd 3.5 1/s",5.22
same,pKD,"Immobilization level 12000.0 pg/mm2, Rmax 62.0 pg/mm2, ka 231361.37 M-1s-1, kd 1.925 1/s",5.08
same,pKD,"Immobilization level 13000.0 pg/mm2, Rmax 43.0 pg/mm2, ka 253243.383 M-1s-1, kd 2.083 1/s",5.08
O=C(Nc1ccc(C2CNC2)cc1)c1cc(Cl)cc2[nH]ncc12,pKD,"Immobilization level 10000.0 pg/mm2, Rmax 37.0 pg/mm2, ka 291088.891 M-1s-1, kd 2.184 1/s",5.12
same,pKD,"Immobilization level 12000.0 pg/mm2, Rmax 69.0 pg/mm2, ka 224213.878 M-1s-1, kd 1.69 1/s",5.12
same,pKD,"Immobilization level 13000.0 pg/mm2, Rmax 34.0 pg/mm2, ka 337518.302 M-1s-1, kd 1.709 1/s",5.3
O=C(Nc1cnc2c(c1)CNCC2)c1cc(Cl)cc2[nH]ncc12,pKD,"Immobilization level 10000.0 pg/mm2, Rmax 20.0 pg/mm2, ka 1026935.718 M-1s-1, kd 0.802 1/s",6.11
same,pKD,"Immobilization level 12000.0 pg/mm2, Rmax 35.0 pg/mm2, ka 607851.885 M-1s-1, kd 0.465 1/s",6.12
same,pKD,"Immobilization level 13000.0 pg/mm2, Rmax 25.0 pg/mm2, ka 909514.232 M-1s-1, kd 0.608 1/s",6.17
Cc1cc(C(=O)Nc2ccc3c(c2)CNC3)c2cn[nH]c2c1,pKD,"Immobilization level 10000.0 pg/mm2, Rmax 20.0 pg/mm2, ka 694418.255 M-1s-1, kd 0.431 1/s",6.21
same,pKD,"Immobilization level 12000.0 pg/mm2, Rmax 39.0 pg/mm2, ka 340621.404 M-1s-1, kd 0.261 1/s",6.12
same,pKD,"Immobilization level 13000.0 pg/mm2, Rmax 29.0 pg/mm2, ka 572465.277 M-1s-1, kd 0.338 1/s",6.23
N#Cc1cc(Cl)cc([C@H](C#N)Nc2ccc3c(c2)CNC3)c1,pKD,"Immobilization level 10000.0 pg/mm2, Rmax 24.0 pg/mm2, ka 238302.252 M-1s-1, kd 1.184 1/s",5.3
same,pKD,"Immobilization level 12000.0 pg/mm2, Rmax 44.0 pg/mm2, ka 146250.163 M-1s-1, kd 0.612 1/s",5.38
same,pKD,"Immobilization level 13000.0 pg/mm2, Rmax 28.0 pg/mm2, ka 315015.409 M-1s-1, kd 0.863 1/s",5.56
CC(C)COc1ccc(Cl)cc1C(=O)Nc1ccc2c(c1)CNC2,pKD,"Immobilization level 10000.0 pg/mm2, Rmax 31.0 pg/mm2, ka 259814.072 M-1s-1, kd 6.366 1/s",4.61
same,pKD,"Immobilization level 12000.0 pg/mm2, Rmax 37.0 pg/mm2, ka 228783.03 M-1s-1, kd 3.033 1/s",4.88
same,pKD,"Immobilization level 13000.0 pg/mm2, Rmax 33.0 pg/mm2, ka 351290.772 M-1s-1, kd 5.134 1/s",4.83
O=C(Nc1ccc2c(c1)CNCCO2)c1cc(Cl)cc2[nH]ncc12,pKD,"Immobilization level 10000.0 pg/mm2, Rmax 42.0 pg/mm2, ka 416936.25 M-1s-1, kd 0.968 1/s",5.63
same,pKD,"Immobilization level 12000.0 pg/mm2, Rmax 47.0 pg/mm2, ka 414358.163 M-1s-1, kd 0.643 1/s",5.81
same,pKD,"Immobilization level 13000.0 pg/mm2, Rmax 56.0 pg/mm2, ka 373791.933 M-1s-1, kd 0.809 1/s",5.67
COC(=O)CNC(=O)[C@H](Nc1ccc2c(c1)CNC2)c1cc(Cl)cc(C2CC2)c1,pKD,"Immobilization level 10000.0 pg/mm2, Rmax 43.0 pg/mm2, ka 346362.757 M-1s-1, kd 0.129 1/s",6.43
same,pKD,"Immobilization level 12000.0 pg/mm2, Rmax 59.0 pg/mm2, ka 177006.564 M-1s-1, kd 0.106 1/s",6.22
same,pKD,"Immobilization level 13000.0 pg/mm2, Rmax 62.0 pg/mm2, ka 244445.044 M-1s-1, kd 0.134 1/s",6.26
CC(C)NC(=O)[C@H](Nc1ccc2c(c1)CNC2)c1cc(Cl)cc2[nH]ncc12,pKD,"Immobilization level 10000.0 pg/mm2, Rmax 25.0 pg/mm2, ka 625134.982 M-1s-1, kd 0.246 1/s",6.4
same,pKD,"Immobilization level 12000.0 pg/mm2, Rmax 48.0 pg/mm2, ka 290518.5 M-1s-1, kd 0.198 1/s",6.17
same,pKD,"Immobilization level 13000.0 pg/mm2, Rmax 30.0 pg/mm2, ka 486694.476 M-1s-1, kd 0.217 1/s",6.35
CCCN1C(=O)[C@](C#N)(Nc2ccc3c(c2)CNC3)c2ccccc21,pKD,"Immobilization level 3900.0 pg/mm2, Rmax 21.0 pg/mm2, ka 159960.868 M-1s-1, kd 3.775 1/s",4.63
same,pKD,"Immobilization level 5500.0 pg/mm2, Rmax 21.0 pg/mm2, ka 193790.134 M-1s-1, kd 2.393 1/s",4.91
same,pKD,"Immobilization level 12000.0 pg/mm2, Rmax 14.0 pg/mm2, ka 179346.718 M-1s-1, kd 2.44 1/s",4.87
O=C(NCC1CCOCC1)[C@H](Nc1ccc2c(c1)CNC2)c1cc(Cl)cc2[nH]ncc12,pKD,"Immobilization level 10000.0 pg/mm2, Rmax 24.0 pg/mm2, ka 732529.674 M-1s-1, kd 0.501 1/s",6.17
same,pKD,"Immobilization level 12000.0 pg/mm2, Rmax 44.0 pg/mm2, ka 461664.392 M-1s-1, kd 0.336 1/s",6.14
same,pKD,"Immobilization level 13000.0 pg/mm2, Rmax 32.0 pg/mm2, ka 718906.653 M-1s-1, kd 0.399 1/s",6.25
O=C(Nc1ccc2c(c1)CNC2)c1cc(Br)cc2[nH]c(C3CCOCC3)nc12,pKD,"Immobilization level 10000.0 pg/mm2, Rmax 36.0 pg/mm2, ka 49989.202 M-1s-1, kd 0.558 1/s",4.95
same,pKD,"Immobilization level 12000.0 pg/mm2, Rmax 42.0 pg/mm2, ka 41393.875 M-1s-1, kd 0.2 1/s",5.32
same,pKD,"Immobilization level 13000.0 pg/mm2, Rmax 57.0 pg/mm2, ka 35403.894 M-1s-1, kd 0.403 1/s",4.94
Clc1cc(CNc2ccc3c(c2)CNC3)c2cn[nH]c2c1,pKD,"Immobilization level 10000.0 pg/mm2, Rmax 2.0 pg/mm2, ka 219034.03 M-1s-1, kd 0.842 1/s",5.42
same,pKD,"Immobilization level 12000.0 pg/mm2, Rmax 10.0 pg/mm2, ka 126196.485 M-1s-1, kd 1.272 1/s",5
same,pKD,"Immobilization level 13000.0 pg/mm2, ka 206129.831 M-1s-1, kd 1.048 1/s",5.29
